Here are results for 22 molecules from PubChem BioAssay AID585 (National Center for Advancing Translational Sciences (NCATS), 2007).

Among all 71,000 compounds or so, about 1,300 (1.8%) were called active. Many of the other results were omitted from the sample, so actives are more common in it than they were. Unmarked numbers belong to inactive results. Calls follow the shape of the full dose curve.
Potency is read from the fitted curve at half-maximal effect.

Beta-lactamase (Escherichia coli (strain K12)), sequence (P00811 whole entry, looked up): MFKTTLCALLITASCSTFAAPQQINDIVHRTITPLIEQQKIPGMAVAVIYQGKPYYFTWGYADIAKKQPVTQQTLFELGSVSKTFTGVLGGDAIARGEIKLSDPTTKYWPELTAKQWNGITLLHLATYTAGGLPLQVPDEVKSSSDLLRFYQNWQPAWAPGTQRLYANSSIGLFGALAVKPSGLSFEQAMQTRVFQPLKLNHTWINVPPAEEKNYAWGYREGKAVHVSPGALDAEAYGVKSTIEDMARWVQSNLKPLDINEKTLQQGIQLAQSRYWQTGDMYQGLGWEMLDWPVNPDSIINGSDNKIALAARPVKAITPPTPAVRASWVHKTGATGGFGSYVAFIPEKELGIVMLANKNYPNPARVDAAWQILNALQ

The target in the assay is Beta-lactamase (Escherichia coli (strain K12)) (UniProt P00811). The experiment in a line: Promiscuous and Specific Inhibitors of AmpC Beta-Lactamase (assay without detergent). As to activity change, negative = inhibition: % of control where 0% means no effect. To be noted: AmpC nitrocefin hydrolysis, absorbance 480 nm, no detergent; series mostly up to 28.7 µM; activity change, negative = inhibition: at the top concentration. The method, boiled down:
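AmpC, 20 mM phosphate pH 7.0; 15 min cpd preinc, RT; start with nitrocefin (800 uM stock); A480 kinetic read, 20 s intervals, 4 min. No-enzyme wells = negative control.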
As for `CCOC(=O)C1(C(F)(F)F)N=C(N(C)C)OC(N(C)C)=N1`, the “activity change, negative = inhibition” value is -6.4%. On the same count and under the same terms, under `O=c1cc(Cn2nnc(-c3ccc(Cl)cc3)n2)nc2sccn12` stands 40%. `Cc1nc(C)c(C(=O)Nc2cccc(C)c2C)o1`: the Potency is 3.98 µM [single pt active] (active). With `O=CN1CCN(C2CC(=O)N(c3ccc4c(c3)OCO4)C2=O)CC1` (configuration not stated), the “activity change, negative = inhibition” value is 1.1%. On the same count and under the same terms, for `CCOC(=O)c1cnc2sccn2c1=O` the value was 3.9%. In the case of `COc1ccc(CCN(C)CCN2C(=O)c3ccccc3C2=O)cc1OC`, the “activity change, negative = inhibition” value is 9.6%. For `O=C(NCc1ccc2c(c1)OCO2)c1cc2c(s1)CS(=O)(=O)C2`, the Potency was 12.6 µM [single pt active] (active). With `CCOC(=O)Cc1csc(NC(=O)CN(C)S(=O)(=O)c2ccc3c(c2)CCC(=O)N3)n1`, the Potency was 3.98 µM [single pt active] (active). In the case of `CN1CCC2(CC1)NC(=O)NC2=O`, the “activity change, negative = inhibition” value is -9.4%. Consider `CCOC(=O)N1CCC(NC(=O)c2cnn3ccccc23)CC1`, for which the Potency is 3.98 µM [single pt active] (active). As for `O=C(NCc1ccco1)C1CCCN(S(=O)(=O)c2cccc3nonc23)C1` (configuration not stated), the “activity change, negative = inhibition” value is 0.9%. On the same count and under the same terms, under `CCOC(=O)N1CCN(C(=O)c2cc3c(ccc4ccccc43)oc2=O)CC1` stands 42.4%. Take `Cc1ccc(NC(=O)CS(=O)CC(=O)N(c2ccccc2)C(C)C(=O)NC2CCCC2)cc1` (configuration not stated): the “activity change, negative = inhibition” value is 76.9%. Still for that read-out and setting: under `O=C(CCC(=O)OCC(F)(F)C(F)F)NCc1ccccc1` stands 7.3%.

In the case of `O=C(Oc1cccnc1)c1cc2ccccc2oc1=O`, the Potency was 12.6 µM (active). Regarding `O=C(NCc1ccccn1)c1cc2ccccc2oc1=O`, the “activity change, negative = inhibition” value was 0.3%. For `Cc1noc(C)c1C(=O)NC(C)c1ccc2c(c1)OCO2` (configuration not stated), the “activity change, negative = inhibition” value was -5.3%. In the case of `COc1cccc(NC(=O)CN(C)S(=O)(=O)c2ccc(C)cc2)c1`, the “activity change, negative = inhibition” value was 4.9%. Take `Cc1ccc(NC(=O)C2CCCN(S(=O)(=O)c3c(C)noc3C)C2)c(C)c1` (configuration not stated): the “activity change, negative = inhibition” value is 37.8%.

As to `FC(F)Oc1ccccc1C1CC(c2ccc(Br)s2)Nc2ncnn21` (configuration not stated), the “activity change, negative = inhibition” value is 66.8%. Same read-out and setting: under `O=C(C1=C(O)C(=O)N(c2ncccn2)C1c1cccs1)c1ccco1` (configuration not stated) stands -10.9%. On the same count and under the same terms, for `CN/C(=C\[N+](=O)[O-])NCCSCc1csc(CN(C)C)n1` the value was -0.3% [at 12.8 µM].
